Consider 14 compounds from PubChem BioAssay (NCATS).

Test [1] concerns the target Peroxisome proliferator-activated receptor delta (Homo sapiens) (UniProt Q03181). The test can be described thus: qHTS assay for small molecule antagonists of peroxisome proliferator-activated receptor delta signaling (AID 588535; active = well fitted inhibition curve with a large enough effect in the signal ratio, with a control signal flat, not every such curve was filed as active; the % refers to the signal ratio). As to conditions: HEK293T PPARd-UAS-bla, beta-lactamase FRET ratio, 18 h; series mostly up to 76.7 µM. A digest of the protocol: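 Titrations were run on PPAR-delta-UAS-bla HEK293T cells in charcoal/dextran-stripped serum, incubated 18 h at 37 C. CCF4 fluorescence (460/530 nm) after 2 h RT; Hill equation yields IC50 and maximal response.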

Test [2] deals with Peroxisome proliferator-activated receptor gamma (Homo sapiens) (UniProt P37231). Briefly: qHTS assay for small molecule agonists of peroxisome proliferator-activated receptor gamma signaling (AID 588536; active = well fitted curve in the direction sought with a large enough effect in the signal ratio, with a control signal flat, not every such curve was filed as active; the % refers to the signal ratio;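 also: 0% = DMSO basal wells and 100% = rosiglitazone at 2 µM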). As to conditions: HEK293 PPARg-UAS-bla, beta-lactamase ratio, 16 h, percent of rosiglitazone response, DMSO as zero; series mostly up to 76.7 µM. An outline of the steps:
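Compound treatment: 16 h, 37 C, HEK293 GeneBLAzer cells. Detection: CCF4, 2 h RT. Values: Hill-fit EC50, efficacy as % of 2 uM rosiglitazone.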

Test [3] has the same target. Briefly: qHTS assay for small molecule antagonists of peroxisome proliferator-activated receptor gamma signaling (AID 588537; active = well fitted inhibition curve with a large enough effect in the signal ratio, with a control signal flat, not every such curve was filed as active; the % refers to the signal ratio;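 also: reporter cells co-stimulated with 50 nM rosiglitazone agonist during compound treatment; % of control where 0% means no effect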). As to conditions: HEK293 PPARg-UAS-bla, beta-lactamase ratio, antagonist mode; series mostly up to 76.8 µM. An outline of the steps:
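Antagonist-mode β-lactamase reporter screen run as a titration series. HEK293 PPARγ-UAS-bla cells are stimulated with rosiglitazone (50 nM final) for 16 h, then CCF4 is read at 460/530 nm. Data are scaled between DMSO and rosiglitazone and fitted to the Hill equation.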

The target in test [4] is Vitamin D3 receptor (Homo sapiens) (UniProt P11473). The test can be described thus: qHTS assay for small molecule antagonists of vitamin D receptor signaling (AID 588541).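 Also: receptor activated by calcitriol during compound treatment; % is scaled to controls: 0 for no effect and ±100 for the full control effect.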 As to conditions: HEK293T VDR-UAS-bla, beta-lactamase ratio, antagonist mode; series mostly up to 76.7 µM. An outline of the steps:
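Antagonist-mode beta-lactamase reporter assay: HEK293T VDR-UAS-bla cells were exposed to titrated compound alongside 1-alpha,25-dihydroxyvitamin D3 at 3 nM final for 16 h. Values were normalized to the 50 nM agonist control and DMSO basal, with IC50 and efficacy from Hill equation fits.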

Test [5] can be described thus: qHTS assay for small molecule agonists of retinoid X receptor alpha signaling (AID 588544). As to conditions: HEK293T RXRa-UAS-bla, beta-lactamase reporter, 18 h; 530 nm emission.
The target in test [6] is Retinoic acid receptor RXR-alpha (Homo sapiens) (UniProt P19793). The description is as above. To be noted: HEK293T RXRa-UAS-bla, beta-lactamase reporter, 18 h; series mostly up to 76.7 µM.
For test [7], the target named is Thyroid hormone receptor beta (Homo sapiens) (UniProt P10828). The test can be described thus: qHTS assay for small molecule agonists of thyroid hormone receptor beta signaling (AID 588545).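 Also: 0% = DMSO only and 100% = 10 nM T3.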 To be noted: TR-UAS-bla GripTite HEK 293, beta-lactamase ratio, agonist mode, 18 h, percent of T3 response, DMSO as zero; series mostly up to 76.7 µM. An outline of the steps:
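Stimulation of a TR-driven beta-lactamase reporter was quantified in GripTite HEK 293 cells. Compound series ran for 18 hrs; curves were normalized to T3 and DMSO controls and fitted to yield EC50.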

Test [8] in a line: qHTS assay for small molecule antagonists of retinoid X receptor alpha signaling (AID 588546; active = well fitted inhibition curve with a large enough effect in the signal ratio, with a control signal flat, not every such curve was filed as active; the % refers to the signal ratio;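 also: cells stimulated with 9-cis-retinoic acid as agonist; % is scaled to controls: 0 for no effect and ±100 for the full control effect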). To be noted: HEK293T RXRa-UAS-bla, beta-lactamase ratio, antagonist mode; measured here: W530 green channel, cytotoxicity proxy. A digest of the protocol: (§1)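 Beta-lactamase reporter inhibition, read as CCF4 fluorescence ratio (ex 405, em 460/530 nm) after 2 h at RT. HEK293T UAS-bla cells, 2500/well, were stimulated with 9-cis-RA at 500 or 100 nM final alongside test compound for 18 h at 37 C.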

The target of test [9] is Retinoic acid receptor RXR-alpha (Homo sapiens) (UniProt P19793). The description is as above. To be noted: HEK293T RXRa-UAS-bla, beta-lactamase ratio, antagonist mode. An outline of the steps:
as §1

Test [10] has as its target Thyroid hormone receptor beta (Homo sapiens) (UniProt P10828). The test can be described thus: qHTS assay for small molecule antagonists of thyroid hormone receptor beta signaling (AID 588547; active = well fitted inhibition curve with a large enough effect in the signal ratio, with a control signal flat, not every such curve was filed as active; the % refers to the signal ratio;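 also: cells stimulated with 0.4 nM T3 agonist during compound exposure; % is scaled to controls: 0 for no effect and ±100 for the full control effect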). As to conditions: TR-UAS-bla HEK293, beta-lactamase ratio, antagonist mode, 18 h. A digest of the protocol:
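Inhibition of T3-driven (0.4nM final) beta-lactamase reporter activity was measured over 0.59 nM to 92 uM compound after 18 h at 37 C. The cells were GripTite HEK293 TR-UAS-bla in charcoal/dextran-stripped serum, with CCF4 ratio read-out and IC50 from Hill fits.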

Structures are written as SMILES. “And” between values parts separate entries of the source, which are not always exact repeats. Equal values may be shown once. Results filed as inconclusive are left out. The source made the active and inactive calls. Unless noted, calls follow the shape of the full dose curve.

Peroxisome proliferator-activated receptor gamma (Homo sapiens), sequence (P37231 whole entry, looked up): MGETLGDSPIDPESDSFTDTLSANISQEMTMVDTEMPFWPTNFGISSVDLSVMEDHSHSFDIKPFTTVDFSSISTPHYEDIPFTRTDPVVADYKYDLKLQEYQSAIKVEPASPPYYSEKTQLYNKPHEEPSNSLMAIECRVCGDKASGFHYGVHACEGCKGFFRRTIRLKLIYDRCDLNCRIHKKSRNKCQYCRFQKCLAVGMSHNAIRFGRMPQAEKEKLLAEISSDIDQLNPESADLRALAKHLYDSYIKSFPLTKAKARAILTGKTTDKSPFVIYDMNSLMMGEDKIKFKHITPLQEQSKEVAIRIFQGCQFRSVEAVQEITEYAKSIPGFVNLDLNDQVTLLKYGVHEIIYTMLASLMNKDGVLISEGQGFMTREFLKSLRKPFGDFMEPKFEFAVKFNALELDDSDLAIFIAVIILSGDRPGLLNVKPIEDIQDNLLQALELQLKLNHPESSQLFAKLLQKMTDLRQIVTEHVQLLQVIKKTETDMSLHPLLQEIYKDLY
Thyroid hormone receptor beta (Homo sapiens), sequence (P10828 whole entry, looked up): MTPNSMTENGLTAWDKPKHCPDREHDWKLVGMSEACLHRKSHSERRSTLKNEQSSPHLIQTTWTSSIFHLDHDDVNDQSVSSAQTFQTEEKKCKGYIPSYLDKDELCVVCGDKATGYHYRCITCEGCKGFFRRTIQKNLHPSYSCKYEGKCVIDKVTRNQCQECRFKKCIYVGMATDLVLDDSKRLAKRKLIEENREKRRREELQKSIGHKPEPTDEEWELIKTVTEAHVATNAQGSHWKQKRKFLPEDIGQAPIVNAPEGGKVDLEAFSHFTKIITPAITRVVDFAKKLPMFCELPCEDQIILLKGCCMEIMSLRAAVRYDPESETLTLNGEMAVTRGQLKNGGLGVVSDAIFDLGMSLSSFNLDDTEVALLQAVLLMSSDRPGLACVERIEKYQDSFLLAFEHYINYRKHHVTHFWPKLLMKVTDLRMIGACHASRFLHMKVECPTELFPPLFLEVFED
Peroxisome proliferator-activated receptor delta (Homo sapiens), sequence (Q03181 whole entry, looked up): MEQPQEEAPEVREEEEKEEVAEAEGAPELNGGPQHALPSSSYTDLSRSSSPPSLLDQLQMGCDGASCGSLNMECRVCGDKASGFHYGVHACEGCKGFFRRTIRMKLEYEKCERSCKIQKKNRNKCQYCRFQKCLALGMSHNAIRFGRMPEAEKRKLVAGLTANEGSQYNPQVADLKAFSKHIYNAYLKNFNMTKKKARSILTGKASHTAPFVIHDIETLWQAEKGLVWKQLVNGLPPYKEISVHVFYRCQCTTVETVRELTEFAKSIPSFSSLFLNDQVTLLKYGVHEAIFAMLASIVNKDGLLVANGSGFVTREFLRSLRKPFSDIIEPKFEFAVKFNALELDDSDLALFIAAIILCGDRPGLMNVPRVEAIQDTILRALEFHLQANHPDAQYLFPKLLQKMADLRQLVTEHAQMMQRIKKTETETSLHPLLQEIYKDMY
Retinoic acid receptor RXR-alpha (Homo sapiens), sequence (P19793 whole entry, looked up): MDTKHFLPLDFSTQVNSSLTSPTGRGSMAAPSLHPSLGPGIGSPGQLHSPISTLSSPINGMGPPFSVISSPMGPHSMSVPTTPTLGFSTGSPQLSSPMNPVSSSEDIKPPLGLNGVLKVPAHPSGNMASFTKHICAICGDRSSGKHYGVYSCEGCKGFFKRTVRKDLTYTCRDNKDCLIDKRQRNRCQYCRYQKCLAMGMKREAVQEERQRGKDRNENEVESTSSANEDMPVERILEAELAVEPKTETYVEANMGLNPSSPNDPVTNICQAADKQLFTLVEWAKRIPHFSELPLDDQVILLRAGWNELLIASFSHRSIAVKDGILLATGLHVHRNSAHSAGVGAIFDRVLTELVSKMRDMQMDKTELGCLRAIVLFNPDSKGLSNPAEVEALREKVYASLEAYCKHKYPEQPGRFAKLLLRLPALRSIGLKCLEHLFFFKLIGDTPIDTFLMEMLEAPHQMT
Vitamin D3 receptor (Homo sapiens), sequence (P11473 whole entry, looked up): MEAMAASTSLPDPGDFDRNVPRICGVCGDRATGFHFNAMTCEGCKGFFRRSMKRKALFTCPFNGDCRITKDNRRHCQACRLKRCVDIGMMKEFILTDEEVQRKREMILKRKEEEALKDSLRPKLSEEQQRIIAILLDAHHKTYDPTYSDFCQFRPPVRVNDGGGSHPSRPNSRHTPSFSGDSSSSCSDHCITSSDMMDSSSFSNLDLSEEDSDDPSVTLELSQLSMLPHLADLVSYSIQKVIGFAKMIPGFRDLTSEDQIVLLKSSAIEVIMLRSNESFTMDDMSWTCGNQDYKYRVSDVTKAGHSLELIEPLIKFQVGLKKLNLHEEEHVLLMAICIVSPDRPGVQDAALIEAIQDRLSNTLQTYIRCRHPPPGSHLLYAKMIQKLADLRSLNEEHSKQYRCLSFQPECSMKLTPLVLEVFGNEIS

On to `COP(=S)(OC)Oc1ccc(SC)c(C)c1`, for which the result in test [1], in test [2], in test [3] and in test [7] was inactive. Moreover, the Potency entry in test [4] and in test [6] was “inactive” in each case. Also, the max response is -8.01% and -11.8% in test [5]; -22.3% and -7.85% in test [8]; -5.05% (inactive) and -30% (inactive) in test [9]. For the same compound, in test [10], the activity change % (negative = inhibition) was -0.0791% (inactive).

Turning to `O=C1c2ccccc2C(=O)C1C(=O)C(c1ccccc1)c1ccccc1`, the result in [3] and in test [7] was inactive. Besides, the max response in test [5] is -20.8%; in test [8] it was -10.9%; in [9], 13.2% (inactive). Further, in test [6], the Potency result is “inactive”. The activity change % (negative = inhibition) in test [10] was 3.48% (inactive).

As to `COc1cc(OC)c(OC)cc1C=O`, the result in [2] was inactive. Also, in [4], the Potency entry was “inactive”. The max response in [8] was -5.72%; in [9] it was -9.79% (inactive).

With `O=P1(N(CCCl)CCCl)NCCCO1` (stereo unspecified), the result in test [1], in test [2], in [3] and in test [7] was inactive. Moreover, the Potency entry in test [4] and in [6] was “inactive” each time. Moreover, the max response is 8.36% and -10.5% in [5]; -4.41% and 6% in test [8]; 8.47% (inactive) and -0.0175% (inactive) in test [9]. In test [10], the activity change % (negative = inhibition) is -0.786% (inactive).

Consider `CCC(C)(C)c1ccc(O)cc1`, for which the outcome in test [2], in [3] and in [7] was inactive. Further, the Potency entry in test [4] and in test [6] was “inactive” throughout. For the same compound, the max response in [5] is -12.7% and -6.48%; in test [8], -6.99% and -5.65%; in [9], 7.35% (inactive) and 8.15% (inactive). Also, the activity change % (negative = inhibition) in [10] was 9.09% (inactive).

For the compound `C[C@]1(O)CC[C@H]2[C@@H]3CCC4=CC(=O)CC[C@]4(C)[C@@]3(F)[C@@H](O)C[C@@]21C`, the result in test [1], in [2], in [3] and in test [7] was inactive. Also, the max response was 3.94% in [5], 17.9% in test [8] and -6.75% (inactive) in test [9]. Besides, the Potency result in [6] was “inactive”. The activity change % (negative = inhibition) in test [10] is 5.6% (inactive).

For the compound `Nc1nc(N)nc(NC2CC2)n1`, the outcome in [1] and in test [7] was inactive. For the same compound, the results for the max response in test [5], in test [8] and in [9] were -19.4%, -17.8% and 6.27% (inactive), respectively. Besides, in test [6], the Potency result was “inactive”. In [10], the activity change % (negative = inhibition) is -23% (inactive).

Regarding `C[C@]12CCC(=O)C=C1CC[C@@H]1[C@@H]2CC[C@@]2(C)[C@H]1CC[C@]2(C)O`, the max response in [5] was -11.4%; in test [8] it was -11.8%; in test [9] it was 36.9% (inactive). The Potency entry in test [6] was “inactive”. Besides, in [7], the outcome was inactive.

Regarding `NCCc1ccc(O)cc1`, the outcome in test [1], in test [2] and in test [7] was inactive. For the same compound, the max response was -3.57% in test [5], -9.48% in test [8] and -2.52% (inactive) in test [9]. The Potency result in test [6] was “inactive”. Moreover, in [10], the activity change % (negative = inhibition) is -4.83% (inactive).

Turning to `COP(=S)(OC)Oc1cc(Cl)c(Cl)cc1Cl`, the result in test [1], in [2], in test [3] and in [7] was inactive. In addition, the max response in test [5] was -2.58%; in test [8], 1.09%; in [9], -5.5% (inactive). Further, in test [6], the Potency entry is “inactive”. Moreover, the activity change % (negative = inhibition) in test [10] is 19.2% (inactive).

`Oc1ccccc1`: in test [5], the max response is -13.8% and -5.05%. In addition, the Potency entry in test [6] is “inactive”.

Turning to `CCCC(C)(COC(N)=O)COC(N)=O`, the outcome in test [1], in test [2], in test [3] and in test [7] was inactive. Besides, the Potency entry in [4] was “inactive”. For the same compound, the results for the max response in test [8] and in test [9] were -3.53% and -3.87% (inactive), respectively. Also, the activity change % (negative = inhibition) in test [10] is 14.4% (inactive).

On to `[N-]=[N+]=CC(=O)OC[C@H](N)C(=O)O`, for which the outcome in [1] and in test [7] was inactive. The Potency result in test [4] and in [6] was “inactive” in each case. In addition, the max response in test [5] was -12%; in test [8], -15.7%; in test [9], 7.74% (inactive). The activity change % (negative = inhibition) in [10] was 10.8% (inactive).

`O=C(O)CCCc1ccc(N(CCCl)CCCl)cc1`: the outcome in test [1], in test [2], in test [3] and in test [7] was inactive. The Potency entry in test [4] and in test [6] was “inactive” throughout. Besides, the max response in test [5] was 15.5% and 20.9%; in test [8], 6.94% and -4.83%; in [9] it was 8.7% (inactive) and 8.13% (inactive). In addition, the activity change % (negative = inhibition) in [10] is 16.9% (inactive) and 14.1% (inactive).
